Results on 63 molecules are retold here after PubChem BioAssay AID1626 (SRMLSC, 2009).

Among all 220,000 compounds or so, about 2,000 (0.91%) were called active. Roughly 2% stayed inconclusive and do not appear here. Only a sample is shown. Potency and affinity values are given separately. Values without a mark were called inactive. Rule as the data show it: inconclusive = inhibition above about 80% without an active follow-up result; inactive = below that; test concentration not stated here.

This assay in a line: M. tuberculosis H37Rv growth inhibitors, H37Rv strain (AID 1626).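 Also: bacteria incubated seven days before Alamar blue readout; 0% = bacteria only wells and 100% = bacteria with antibiotic wells.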 The note with it: hits give high values, concentration not given here.
Take `O=C(Cn1c(=O)n(-c2ccccc2)c(=O)c2oc3ccccc3c21)Nc1ccccc1`: the inhibition is -0.16%.

Turning to `O=C1CC(=O)CC(c2ccccc2Cl)C1`, the inhibition is -8.51%.

Turning to `CCO[C@H]1OC(C(=O)O)=C[C@@H](C(C)(C)C)[C@@H]1CCCO`, the inhibition is -7.81%.

Turning to `NS(=O)(=O)c1ccc(C(=O)Nc2ccc(-c3nc4cccnc4s3)cc2)cc1`, the inhibition was 9.76%.

`Cc1cc(C)c2c3c(cn2n1)c(=O)n(C)c(=O)n3C`: the inhibition is 4.42%.

With `O=C(CCCSc1nc2ccccc2[nH]1)NCc1ccccc1Cl`, the inhibition is -0.81%.

`Cc1cc2nc(CCl)cc(=O)n2[nH]1`: the inhibition is 2.54%.

For `COCCn1cnc2c1c(=O)n(CC(=O)OCC#N)c(=O)n2Cc1ccccc1`, the inhibition is 1.32%.

With `O=C(c1ccccc1)N1CCN(c2ccc([N+](=O)[O-])c(NCC3CCCO3)c2)CC1` (stereo not drawn), the inhibition was 3.59%.

For `O=C(O)CSCC(=O)NC1CCCc2ccccc21` (stereo not drawn), the inhibition was 0.52%.

On to `O=C(COc1ccccc1)NC1CCCc2ccccc21` (stereo not drawn), for which the inhibition is -1.62%.

In the case of `Cc1cc(/C=C2/NC(=O)N(Cc3ccccc3F)C2=O)c(C)n1C(C)C`, the inhibition was 7.35%.

Turning to `Cc1nn(C(=O)c2cccc([N+](=O)[O-])c2)c(C)c1Sc1ccccc1`, the inhibition was 0.41%.

On to `Cc1ccc(OCc2nnc(SCC(=O)c3cccc([N+](=O)[O-])c3)n2C)cc1`, for which the inhibition was 3.44%.

Turning to `COc1ccc(NC(=O)C2CCC(N3C(=O)C4C5C=CC(C5)C4C3=O)CC2)cc1` (stereo not drawn), the inhibition was -14.2%.

For `O=C(COc1ccc(Cl)cc1)NCc1ccncc1`, the inhibition is 0.93%.

Regarding `O=C(COc1ccc2ccccc2c1)Nc1ccc(Cc2ccncc2)cc1`, the inhibition was 11.6%.

Regarding `O=C(COc1ccc2c(c1)CCC2)NCc1ccc(Cl)cc1`, the inhibition is 13.4%.

Regarding `CC(=O)c1ccc(NC(=O)COc2ccc3c(c2)OCO3)cc1`, the inhibition is 14%.

For `COc1cc(NC(=O)COc2ccc(-n3ccnc3)cc2)cc(OC)c1`, the inhibition was 54.1%.

For `O=C(O)COCC(=O)Nc1ccc2c(c1)CCC2`, the inhibition is -2.88%.

With `O=C(COc1cc(Cl)ccc1Cl)Nc1ccc2c(c1)CCC2`, the inhibition is 3.53%.

Take `O=C(COc1ccc(-n2ccnc2)cc1)Nc1cccc(Cl)c1`: the inhibition is 3.18%.

In the case of `Cc1ccc(/C=N/n2c(C)n[nH]c2=S)o1`, the inhibition is -0.73%.

Regarding `Cn1c(SCc2nc3ccccc3[nH]2)nnc1-c1cccnc1`, the inhibition was -8.31%.

As to `Brc1ccccc1-n1nnc(-c2ccnc3ccccc23)n1`, the inhibition was -5.72%.

Turning to `O=C(COc1ccc2c(c1)CCC2)NCc1cccc(Cl)c1`, the inhibition is 13.9%.

`O=C(COc1cccc(Cl)c1Cl)Nc1ccc2c(c1)CCC2`: the inhibition was -7.06%.

In the case of `COC(=O)COc1cccc(NC(=O)c2ccccc2)c1`, the inhibition was 10.8%.

`COc1ccc(OCC(=O)Nc2cccc(OC)c2)cc1`: the inhibition is 0.47%.

For the molecule `O=C(COC(=O)c1cncc(Br)c1)Nc1ccc2c(c1)OCO2`, the inhibition is 2.32%.

For the molecule `O=C(COC(=O)c1ccc(F)cc1F)Nc1ccc2[nH]c(=O)[nH]c2c1`, the inhibition is 0.74%.

In the case of `CCCC(=O)Nc1ccc2oc(-c3ccncc3)nc2c1`, the inhibition is 0.51%.

Take `Cc1c(Cl)cccc1NC(=O)Cn1c(-c2ccc(F)cc2)noc1=O`: the inhibition was -3.42%.

As for `Cc1c(O)c(S(=O)(=O)c2ccccc2)c(=O)n(-c2ccccc2)c1-c1ccccc1`, the inhibition was -1.42%.

As to `NNC(=S)Nc1ccc(S(=O)(=O)N2CCOCC2)cc1`, the inhibition is -8.51%.

Turning to `CCCOc1ccc(C(=O)Nc2nc(C)c(Cc3ccc4c(c3)OCO4)s2)cc1`, the inhibition was 2.21%.

For `Cc1nc(NC(=O)c2ccc(Cl)cc2)sc1Cc1ccc2c(c1)OCO2`, the inhibition is -0.23%.

As for `COc1cccc(C(=O)N(Cc2nc(-c3ccc(C)cc3)no2)C(C)C)c1`, the inhibition is -3.98%.

For the molecule `COc1cc(/C=C/C(=O)OCC(=O)NC(=O)NC(C)C)cc(S(=O)(=O)N2CCc3ccccc32)c1OC`, the inhibition is 3.06%.

For the molecule `Cc1ccccc1CSCCNC(=O)Nc1ccccc1`, the inhibition was -0.63%.

As for `Cc1c2c(nc3ccccc13)CCC(C(C)(C)C)C2` (stereo not drawn), the inhibition is 6.35%.

On to `Cc1c2c(nc3ccccc13)OCC2`, for which the inhibition is -16.5%.

With `CCc1cccc(NC(=O)Cc2ccc([N+](=O)[O-])cc2)c1`, the inhibition is 58.6%.

For `O=C(Nc1ccc([N+](=O)[O-])cc1)Nc1ccc(Cl)cc1F`, the inhibition is 9.88%.

Take `Nc1c(C(=O)O)cnn1-c1ccc([N+](=O)[O-])cc1`: the inhibition was -2.22%.

In the case of `O=C(Cc1ccc([N+](=O)[O-])cc1)Nc1ccc(Cl)cc1`, the inhibition was 3.56%.

For the molecule `O=C(c1ccc(F)cc1)N1CCN(C2CCC(c3ccccc3)CC2)CC1` (stereo not drawn), the inhibition was 5.5%.

Turning to `CCOC(=O)c1ccc(NC(=O)CSc2nc(NC(=O)c3ccccc3)c3c(C)c(C)oc3n2)cc1`, the inhibition was 9.26%.

In the case of `COc1cc(CCN2C(=O)N[C@@H](CCc3ccccc3)C(C(C)=O)=C2C)cc(OC)c1OC`, the inhibition is -6.61%.

Turning to `Oc1ccc(CN2CCN(Cc3ccccc3)CC2)c2cccnc12`, the inhibition was -2.63%.

On to `O=C(N/N=C/c1ccc(O)c2ncccc12)c1cccc(Br)c1`, for which the inhibition was -4.1%.

`COCc1cc(CN2CCCC2)c(O)c2ncccc12`: the inhibition was -1.29%.

Consider `CC(C)COCc1ccc(O)c2ncccc12`, for which the inhibition is 47.1%.

As to `Oc1ccc(F)c2cccnc12`, the inhibition is 44.5%.

As to `OCc1ccc(O)c2ncccc12`, the inhibition was 1.86%.

On to `CC(C)CC(c1nnnn1CC1CCCO1)N1CCN(Cc2ccc3c(c2)OCO3)CC1` (stereo not drawn), for which the inhibition is 0.16%.

With `CCN1C/C(=C/c2sccc2C)c2nc3ccccc3c(C(=O)O)c2C1`, the inhibition is -0.78%.

`Nc1nnnn1CC(=O)N/N=C/c1cc([N+](=O)[O-])ccc1Cl`: the inhibition was -0.24%.

On to `Cc1ccc(C(=O)COC(=O)CN2C(=O)C3C4CCC(C4)C3C2=O)cc1[N+](=O)[O-]` (stereo not drawn), for which the inhibition is 19.5%.

Regarding `Cc1ccc(CNC(=O)c2ccc(Cn3nc(C)c(Cl)c3C)o2)cc1`, the inhibition was 2.97%.

As to `COc1ccc(NC(=O)CCN2CCOCC2)c(OC)c1`, the inhibition is -3.47%.

On to `COc1ccc(-c2nc3ccccc3c(=O)n2CCOc2ccccc2C)cc1`, for which the inhibition was 0.63%.

The inhibition is the relative decrease from the control value, in per cent.
